From PubChem BioAssay (NCI)
This is part of a sample that, as a whole, favours compounds with a hit. Of some 83,000 tested, about 20% had one in any assay.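 How to read the values: 0–100, growth inhibition (40 = 60% inhibited); 0, no net growth; -100 to 0, cell death (-40 = 40% of starting cells died; -100 = all dead).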 A number with no mark means an inactive call. The source made the active and inactive calls. The calls were made as follows: active = growth percent below 10; inactive = the rest.

What was measured:
Experiment in all cases: NCI-60 one-dose screen, 48 h (100 = growth as untreated, 0 = no growth, -100 = all killed)
Conditions in all cases: 10 µM unless noted
NCI-H23 lung = system: NCI-H23 lung
NCI-H226 lung = system: NCI-H226 lung
NCI-H322M lung = system: NCI-H322M lung
HOP-62 NSCLC = system: HOP-62 NSCLC
NCI-H460 lung = system: NCI-H460 lung
HOP-92 NSCLC = system: HOP-92 NSCLC
NCI-H522 lung = system: NCI-H522 lung
A549/ATCC NSCLC = system: A549/ATCC NSCLC
786-0 renal = system: 786-0 renal
COLO 205 colon = system: COLO 205 colon
DU-145 prostate = system: DU-145 prostate
K-562 leukemia = system: K-562 leukemia
MALME-3M melanoma = system: MALME-3M melanoma
MDA-MB-231 breast = system: MDA-MB-231 breast
RXF 393 renal = system: RXF 393 renal
SF-268 CNS = system: SF-268 CNS
SF-295 CNS = system: SF-295 CNS
SF-539 CNS = system: SF-539 CNS
UACC-257 melanoma = system: UACC-257 melanoma
M14 melanoma = system: M14 melanoma

Compound	growth (NCI-H23 lung)	growth (NCI-H226 lung)	growth (NCI-H322M lung)	growth (HOP-62 NSCLC)	growth (NCI-H460 lung)	growth (HOP-92 NSCLC)	growth (NCI-H522 lung)	growth (A549/ATCC NSCLC)	growth (786-0 renal)	growth (COLO 205 colon)	growth (DU-145 prostate)	growth (K-562 leukemia)	growth (MALME-3M melanoma)	growth (MDA-MB-231 breast)	growth (RXF 393 renal)	growth (SF-268 CNS)	growth (SF-295 CNS)	growth (SF-539 CNS)	growth (UACC-257 melanoma)	growth (M14 melanoma)
CC(=O)c1cc(C(=O)c2ccc3c(c2)Sc2ccccc2N3)c2c(C)cccn12	27%	47.8%	37.4%	19.1%	6.41% (active)	94%	12.5%	19.5%	4.46% (active)	-43.7% (active)	13.9%	7.8% (active)	62.3%	19.7%	-7.81% (active)	28.4%	4.09% (active)	-28.4% (active)	77%	16.9%
COc1cccc(CC(C)=C(c2ccc(OCCCN(C)C)cc2)c2ccc(OCCCN(C)C)cc2)c1	-66.9% (active)	-18.9% (active)	-95% (active)	-81% (active)	-90.2% (active)	-53% (active)	-77.3% (active)	-81.5% (active)	-85.6% (active)	-74.1% (active)	-94.4% (active)	-67.5% (active)	-87% (active)	-82.2% (active)	-89.5% (active)	-81.8% (active)	-68.2% (active)	-91.6% (active)	-82.3% (active)	-80% (active)
CCOC(=O)C1=C(C)NC(SCc2nnc(-c3ccc(Cl)cc3)o2)=NC1c1ccc(Cl)cc1 (stereo not given)	78.8%	69.9%	82.3%	92.8%	79%	64.1%	68.9%	69%	83.4%	79.6%	87.2%	55.8%	81.7%	62.7%	67.7%	86%	74.1%	87.7%	86.9%	69.3%
CCCOC(=O)C1c2cc3c(cc2CC(C)C1C(=O)OCCC)OCO3 (stereo not given)	85.8%	94.1%	80.9%	95.3%	103%	70.3%	70%	92.6%	94.5%	121%	112%	99.6%	104%	90%	93.3%	106%	83%	122%	76.9%	100%
COc1cc(CN2CCO[C@H](COc3cccc(F)c3)C2)ccc1Cl	48.8%	59.7%	73.3%	33.4%	24.8%	48.6%	30.7%	29.3%	52%	12.5%	41.5%	21.1%	63.8%	33.2%	79.3%	48.2%	28%	59.5%	19.2%	39.1%
C=CCn1c(C)nc2cc(Nc3nc(N4CCCC4)nc4nc[nH]c34)ccc21	52.4%	58.9%	50.9%	50.6%	0.371% (active)	-39.5% (active)	56.3%	46.3%	-76.1% (active)	73.4%	48.2%	-9.1% (active)	-29.3% (active)	-25% (active)	54.4%	29.3%	31.2%	-18.7% (active)	60.9%	28.8%
Nc1nc(N)c2c(n1)NC(c1sc(Cl)nc1Cl)CC(c1ccc3c(c1)OCO3)=N2 (stereo not given)	39.9%	82.7%	72.6%	34.5%	13.2%	56%	-28.3% (active)	36.4%	38.1%	7.12% (active)	35.3%	16.9%	28.8%	48.8%	-1.6% (active)	38.8%	18.5%	-14.9% (active)	39.2%	18.1%
C/C=C(\C)C(C(=O)NC1CCCCC1)N(C(=O)C1CCc2cc(F)ccc2O1)c1ccc([N+](=O)[O-])cc1 (stereo not given)	91.9%	72.5%	92.8%	87.3%	82.5%	92.6%	81.9%	79.1%	90.1%	98.7%	105%	80.7%	92.4%	77.7%	98.4%	87%	82.5%	92.8%	93%	82.4%
